The full ranking holds about 9,900 sequences; the median of “r (bound/input frequency ratio)” is about 0.7, and the highest 2% start at about 6.5. The list comes from a sample in which the highest values are over-represented; it also holds similar and randomly drawn sequences.
B1: ENSMUSG00000004113.268|Cacna1b (ssRNA)
RNA: GGGAGUUCUACAGUCCGACGAUCGCUUCGAUAUCCGCAUGCUACGUGUUACAAGAAACUGGCAGGAAGGAAAUGGCCCUGGAACAGGCCAGGUGCCUAGAGCUAAGUCAGGCCCCUGGCUUAGCACUAGAAAAAAUAAAACCUCAUGGCUGCUUUGCAAAGGGAAAACCCAUGCUCAGGAAGGUGUUCAGUGUGCACAGAUAGCUGGGAGGCCACGAGAGAAAGGUUGCACACAGACAGGCAGGCACUCCUUGGUGUGGUCUCUCUGUUUUGAAACUUCUGAUGACUUCUUGGUGGCUUGUUGCUCUUGCGGUCGCACUAGUGUGGAAUUCUCGGGUGUCAAGG
B2: ENSMUSG00000029028.187|Lrrc47|67:71 (ssRNA)
RNA: GGGAGUUCUACAGUCCGACGAUCGCUUCGAUAUCCGCAUGCUAGUCAGCGUGUCCCACUAUUCAUGUCCCAUCUCUGUGCAUCCUGACUGCGCACAUCCCAUCUCCGCAACACAACGCAUCUGUACCAGCACACAGCUGCCAUCCCUCGAGCCACAGUGCCUGGUCCUAAGGACCCAGCAGCUGCACAGAGGACUUGGUGGCCCCGUGCCUUGCCAUCUGGCUGAGAAGAGAACCAGACCCUCAGCCUUCCCCCUCGACACCUUCUCGUUGGUGACCUCUGACCUUAAAGGACCAUUUCUACCCUCUUGCGGUCGCACUAGUGUGGAAUUCUCGGGUGUCAAGG
B3: ENSMUSG00000061578.966|Ksr2 (ssRNA)
RNA: GGGAGUUCUACAGUCCGACGAUCGCUUCGAUAUCCGCAUGCUAGCCCUGGAUGUGACUAUAUGUGCUGAGAAGGGAAGGUAGUUUUCCCCCAGAAAGUCCCUUCUAAUAAACAUUGAUGACUUUAGAAUCCAUGACUCAGAAUUUUCCAGAGACCCAAUCCCUCGGGGUCCACUUAGUGAUGGGACCAUACAAGAGUUUAUUUCCAAUUAGAGAAUUGGGUCAACUGGGAAAGGCUUCUUUCCUGGUAACCCUGCUACUGAUACUAUGUUGAAACAGGAAUCGACUCUAACUGCUUUUUGGCCCUCUUGCGGUCGCACUAGUGUGGAAUUCUCGGGUGUCAAGG
B4: ENSMUSG00000031028.668|Tub (ssRNA)
RNA: GGGAGUUCUACAGUCCGACGAUCGCUUCGAUAUCCGCAUGCUAGGCAAAAUUUCUCUAGCUGAGAGCACACUUAGCCAGUUUUCACGCCUAGAACAUAUAUGUCGAUUUGCACAUGAUUGUCUUUUCCUAUUUUGGAGUGGUCAGACAUUUUAUUUUUGUUCAAAAUUAUCUGGAGUUUUAGACAAACUUGCAAAACUGUGCUUUUAUUAAGUGACUUUUUGAAUAAACUUUUUGGUAUUCUGAAGCAAAUGUAUUUAUUUAUUGGUAUGUGCAAUGACAAACUUGGUAUUUUCCCAUAAUGACUCUUGCGGUCGCACUAGUGUGGAAUUCUCGGGUGUCAAGG
B5: ENSMUSG00000061578.140|Ksr2 (ssRNA)
RNA: GGGAGUUCUACAGUCCGACGAUCGCUUCGAUAUCCGCAUGCUAGGCUGUGGCAAGAGAGUUCUGGUGUGUUCUCUCUGUGGGGCUAGCAAUGCCGGGGUUAAGUUCUCCCUCGGUGAUGGAGACGGUCCUGGGUAUGCAUGAUGGGUUACAUGGGUGUGUGUGUGUGUGUAACUGUUUACAAUGGUCUCCCUGCCUCUCACGGGCUGUGUUCCAGGAGAAUGCACAUAGAGAGGUUCUGUGGUCUCUGCUGUCGCCUGGUGCUGAAUCCUGAGUGGUUUCCCCACUGAGGACCCUGUGACCCUCUCUUGCGGUCGCACUAGUGUGGAAUUCUCGGGUGUCAAGG
B6: ENSMUSG00000061578.854|Ksr2|32:36 (ssRNA)
RNA: GGGAGUUCUACAGUCCGACGAUCGCUUCGAUAUCCGCAUGCUAAGAGCAAUACAGGAAAAGGUCAGGGGUGAGAACACACAUUGCCACUUCCUCCAGCUAGGACCUUUGAGCAUCACAUUGUGAAGCCAUCCAGGGACUUGGGGGUUAGGUCAGAGGUAUCAAUACAUCUCCGGAAACAUCGUCACAGAUACCUAGAGGUACUUCAUUGAUCCCUUGAAAAGCAUGUCUUAAUUCUGUUAAGAUGUCAAUCAAGAUUACACAUCUCACUGCUUCACAGGCCAUCAGGGCCCCAUUCUGAGGUCCUCUUGCGGUCGCACUAGUGUGGAAUUCUCGGGUGUCAAGG
B7: ENSMUSG00000090935.379|Synj2bp (ssRNA)
RNA: GGGAGUUCUACAGUCCGACGAUCGCUUCGAUAUCCGCAUGCUAAGAUGCAGGGAUAUUGGUGAGGUGGGAGCUGUCCUGUUUAUGUAACAUCUAAGUUGGUUUUAGAGUACUGAGGAUAGUUGAACCAAGCCUAUUUUUUUUCCACUUUAACAAAAUAAUUUCCUUCUUUUCAGUAAAUUGGCCAGACUAUUAUUUUGACAUAAGAUUAUGAAGAGUUUUCCCGACAGUCUAGCAGUCACUUAACAGAUGUUGAUUGCACAUUAGUUUUGUCAGGACACCUUUAUAAAAAGAGAAAUGCACAUCUCUUGCGGUCGCACUAGUGUGGAAUUCUCGGGUGUCAAGG
B8: ENSMUSG00000061578.1219|Ksr2 (ssRNA)
RNA: GGGAGUUCUACAGUCCGACGAUCGCUUCGAUAUCCGCAUGCUACAGCAUGCUUCACUCUAUGAAUGAGCCGCUGGGAUAUUGACAUGGAGAUGUGUUGAUGGAAAAAGCCUCCACACCCAACAUAACUCUCCAGAGAGAUAUUGAAAGUGAUGGGCAGAGAGUCUGACAAUGACCCAGGGGUCAUUGUGAGUCCUAGGCUGAAUCUGUAAUGGGGUCCAAAGUGCAGGAGAGACUGCAUUCACCUUGUUGGUGGGGUGGGGCUUCUUUCAUUACUUUAAGUAUCUGUAUGGGCUUGAGGCAUGCUCUUGCGGUCGCACUAGUGUGGAAUUCUCGGGUGUCAAGG
B9: ENSMUSG00000090935.669|Synj2bp (ssRNA)
RNA: GGGAGUUCUACAGUCCGACGAUCGCUUCGAUAUCCGCAUGCUAUGGAGUGAGAUGAGUGUGUGCCAGCCAGCAACUCUGUCCUUCUAGGUAACUGGUUCAUGCUGAACCUUGAGAUUCACCACUGUCAGGAGCUCUCUCUCUCUGCUUAGAAUCAUCCAGACAGCGGGCUGGUCAGCCCACAUUAAAUAAGAACAUGUGGGACUAGAAUUCAGUCAACAAUGACAUGUUUCAUCAGGUGGUUAAAAUGUACAGAUUCUGUUGGAAAUGUUCCAUGGUAUUUCAAUAGCCAGAAUGAAGAACUGCUCUUGCGGUCGCACUAGUGUGGAAUUCUCGGGUGUCAAGG

Target: TDP-43 (Homo sapiens, UniProt Q13148 1-414)
Experiment: RNA Bind-n-Seq with designed 260-mer pool; 25 mM Tris-HCl, 150 mM KCl, 3 mM MgCl2, BSA (printed 500 mg/mL), 20 units/mL SUPERase IN; pH not stated; 500 nM RNA pool, 1 h, 4 C; TDP-43 5, 50, 500 nM; high values mean tight binding
Details: protein: recombinant; tags: SBP (GST cleaved off with PreScission; pGEX-GST-SBP)
Outline: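 Recombinant SBP-tagged TDP-43 at 5, 50 or 500 nM was captured on streptavidin beads, then incubated 1 h at 4 °C with 500 nM of an in vitro-transcribed 260-nt 3′ UTR oligo pool in 25 mM Tris-HCl, 150 mM KCl, 3 mM MgCl2, BSA and SUPERase IN. Bound RNA was washed, eluted with biotin, reverse transcribed, PCR-amplified and sequenced. Binding is R, each oligo's mapped-read-normalized abundance in the bound sample divided by its abundance in input. Duplicates used two independent protein batches.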

Sequence of TDP-43 (Q13148 whole entry): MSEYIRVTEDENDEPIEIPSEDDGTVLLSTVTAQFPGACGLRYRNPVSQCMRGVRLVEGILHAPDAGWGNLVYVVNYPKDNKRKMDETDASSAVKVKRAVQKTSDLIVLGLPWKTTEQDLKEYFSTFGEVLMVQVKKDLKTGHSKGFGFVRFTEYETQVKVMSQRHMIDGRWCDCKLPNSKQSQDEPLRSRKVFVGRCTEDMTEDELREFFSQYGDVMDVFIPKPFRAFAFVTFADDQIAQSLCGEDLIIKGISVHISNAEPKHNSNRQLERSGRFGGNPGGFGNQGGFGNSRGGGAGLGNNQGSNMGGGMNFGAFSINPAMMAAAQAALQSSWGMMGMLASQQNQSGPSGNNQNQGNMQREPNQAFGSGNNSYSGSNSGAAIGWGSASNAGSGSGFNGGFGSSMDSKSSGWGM

| Binder | binding signal |
| --- | --- |
| B1 | 0.57 R (bound/input frequency ratio) |
| B2 | 1.42 R (bound/input frequency ratio) |
| B3 | 0.302 R (bound/input frequency ratio) |
| B4 | 0.159 R (bound/input frequency ratio) |
| B5 | 5.07 R (bound/input frequency ratio) |
| B6 | 0.103 R (bound/input frequency ratio) |
| B7 | 0.043 R (bound/input frequency ratio) |
| B8 | 0.535 R (bound/input frequency ratio) |
| B9 | 1.53 R (bound/input frequency ratio) |
